MITF inh = MITF inhibitors, primary screen, biochemical, AlphaScreen, human | inhibition, % at 2.6 µM | actives 0.91% (n = 650,000) | AID 1259374, 2018 | AlphaScreen MITF homodimerization, bead proximity signal; in the data active = inhibition above about 50%;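 also: 0% = vehicle wells with protein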
Target sequence (O75030 whole entry, looked up): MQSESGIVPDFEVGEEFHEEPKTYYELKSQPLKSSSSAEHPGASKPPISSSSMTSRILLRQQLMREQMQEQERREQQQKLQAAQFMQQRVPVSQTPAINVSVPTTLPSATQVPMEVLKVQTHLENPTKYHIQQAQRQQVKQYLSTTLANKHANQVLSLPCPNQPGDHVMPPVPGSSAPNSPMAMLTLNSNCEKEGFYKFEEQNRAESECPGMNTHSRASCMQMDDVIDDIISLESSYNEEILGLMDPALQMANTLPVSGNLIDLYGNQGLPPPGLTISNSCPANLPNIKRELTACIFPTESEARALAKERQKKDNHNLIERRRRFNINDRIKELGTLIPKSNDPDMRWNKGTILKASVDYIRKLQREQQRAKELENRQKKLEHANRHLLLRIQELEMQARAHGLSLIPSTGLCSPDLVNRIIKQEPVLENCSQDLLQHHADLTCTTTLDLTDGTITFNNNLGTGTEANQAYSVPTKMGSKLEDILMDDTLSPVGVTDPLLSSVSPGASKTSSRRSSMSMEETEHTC
GPR151 activ = activators of human GPR151, primary screen, cell-based, PathHunter beta-arrestin, luminescence. G-protein coupled receptor 151 (Homo sapiens), Q8TDV0. PathHunter beta-arrestin GPR151 cells. activation, % at 11.2 µM. actives 1% (n = 650,000); in the data active = activation above about 4.9%;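 also: 0% = median of compound wells and 100% = cells with positive control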
TEAD-YAP block = TEAD-YAP interaction inhibition, primary screen, TEAD-YAP interaction inhibitor project, luminescence, HEK-TIYL cells | TEAD-Gal4/YAP UAS-luciferase luminescence | inhibition, % at 9.12 µM | actives 1.4% (n = 640,000) | AID 1259422, 2018; in the data active = inhibition above about 32%;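 also: 0% = median of test compound wells and 100% = reference inhibitor wells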
FBW7 activator = FBW7 E3 ligase activators, primary screen, biochemical, AlphaScreen, human | F-box/WD repeat-containing protein 7 (Homo sapiens), Q969H0 | AlphaScreen FBW7–phospho-cyclin E peptide binding, activator screen | normalized activity (activation), % at 26.1 µM | actives 0.13% (n = 650,000); in the data active = normalized activity above about 1.9%;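 also: purified mutant Fbw7 with reduced substrate affinity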
* marks the source's active call; other numbers are inactive results. This is a sample that favours compounds with a hit; in the whole collection about 3.5% have one here.

SMILES | MITF inh | GPR151 activ | TEAD-YAP block | FBW7 activator
CC(C)(S)C(=O)N[C@@H](CS)C(=O)O | -9.4 | -2.2 | -1.7 | 0.0
CCOC(=O)c1ccccc1NC(=O)C(C)N1C(=O)c2cccc3cccc1c23 (configuration not stated) | -36.5 | 0.8 | -15.8 | 0.1
COc1cccc(-c2cn3nc(C)c(C)nc3n2)c1 | 6.9 | -7.4 | -2.3 | 0.1
CC(=O)C1=C(c2ccccc2)S/C(=C2/C(=S)C(C)(C)Nc3ccc(C)cc32)S1 | 57.0* | 0.0 | 6.7 | 0.0
CN(CCc1ccccn1)c1nc(Cc2ccccc2)nc2sc3c(c12)CCCC3 | 25.0 | 0.1 | -15.6 | 0.1
COc1ccc(N2C(=O)c3ccc(NC(C)=O)cc3C2=O)cc1 | 4.9 | 1.2 | 4.6 | 0.1
CCOC(=O)N1CCN(c2c(NCCN3CCCCCC3)c(=O)c2=O)CC1 | -1.8 | 1.8 | -8.9 | 0.0
c1ccc(N=C2NN=C(c3ccccc3)CS2)cc1 | -6.8 | 0.9 | -35.9 | 0.0
CN(C)c1ccc(C2OCC3(CO2)SC(=O)NC3=O)cc1 (configuration not stated) | 10.8 | -1.1 | 11.5 | 4.9*
COc1ccc(/C=C2\N=C(c3cc(Cl)ccc3Cl)OC2=O)c(OC)c1 | -0.4 | -0.7 | 9.9 | 0.1
CCOC(=O)c1c(NC(=O)Cc2ccccc2)sc(C(=O)OC)c1C | 17.4 | -0.1 | -0.8 | 0.3
O=C(c1cnn2c1NC(c1ccco1)CC2C(F)(F)F)N1CCN(Cc2ccccc2)CC1 (configuration not stated) | 28.0 | -1.1 | 44.8* | 0.0
O=C(NCc1cccnc1)/C(=C/c1ccc(-c2cccc(Cl)c2)o1)S(=O)(=O)c1ccccc1 | 6.3 | 0.3 | 52.9* | -0.1
Cc1oc(-c2ccc(Cl)cc2)nc1CS(=O)CC(=O)NC(C)c1ccccc1 (configuration not stated) | 15.1 | -1.2 | -7.4 | 1.2
COc1ccc(C2C(C(=O)Nc3cc(OC)c(OC)c(OC)c3)c3ccccc3C(=O)N2C)cc1 (configuration not stated) | -5.7 | 0.0 | 53.6* | 0.2
COc1ccc2c(CC(=O)OCC(=O)N(CC(C)C)C3CCS(=O)(=O)C3)coc2c1 (configuration not stated) | -5.2 | 0.3 | -2.3 | 0.1
COc1ccccc1C(=O)O/N=C(\N)c1ccccn1 | 0.8 | -7.9 | 38.4* | 0.0
CCC(Sc1nnc2c3ccccc3n(C)c2n1)C(=O)Nc1ccc(S(N)(=O)=O)cc1 (configuration not stated) | -3.3 | 1.3 | -4.5 | -0.1
COCCC1CCCCN1C(=O)CCc1nnc(CCc2ccccc2OC)o1 (configuration not stated) | 6.6 | 0.9 | 12.5 | 0.2
COc1ccc(S(=O)(=O)N2c3ccc(Br)cc3C(C)=CC2(C)C)cc1 | 5.5 | -0.1 | 55.2* | -0.1
CCOC(=O)c1ccc(NC(=S)Nc2cccc(OC)c2)cc1 | 6.5 | -0.9 | 61.8* | 0.8
c1ccc2c(c1)CCN(c1cc(Nc3ccc(N4CCOCC4)cc3)ncn1)C2 | 21.9 | 0.8 | -26.8 | 0.0
O=C(c1cc(-c2ccc3c(c2)OCO3)on1)N1CCCC1 | -14.2 | -2.1 | 41.1* | -0.1
c1ccc(Cn2c(C3COc4ccccc4O3)nc3ncc(-c4ccncc4)cc32)cc1 (configuration not stated) | -5.7 | 0.1 | 46.8* | -0.1
NC(=O)c1ccc(-c2nc(NCCCN3CCCC3=O)c3ncn(-c4ccccc4)c3n2)cc1 | 13.7 | 1.0 | 55.1* | -0.1
SMILES | MITF inh | GPR151 activ | TEAD-YAP block | FBW7 activator
Cc1cc(C(=O)CSc2nnc3ccccn23)c(C)n1-c1ccc(Br)cc1 | 1.4 | -0.6 | -67.7 | -0.2
CN(C)c1cccc(Nc2nc(NCCO)c3ncn(-c4ccsc4)c3n2)c1 | 17.4 | -1.9 | 8.4 | 0.1
Cc1cc(NS(=O)(=O)c2ccc(NC(=O)/C=C/c3ccc(F)cc3)cc2)nc(C)n1 | 15.2 | -0.4 | 5.2 | 0.0
CCS(=O)(=O)N1CCC(N2CCN(c3ccccc3F)CC2)CC1 | 41.0 | 0.2 | -16.1 | 0.0
c1ccc(-n2cnc3c(NCCN4CCOCC4)nc(Nc4cnccn4)nc32)cc1 | 12.5 | -1.2 | 48.1* | 0.3
CCN(CC)Cc1cc(O)c(CN(CC)CC)cc1O | 76.0* | -1.0 | 4.2 | -0.1
COc1ccc(/C(C)=N\NC(=O)c2cc(-c3c(C)nn(-c4ccccc4)c3C)n[nH]2)cc1 | 15.4 | -0.6 | 44.4* | 0.2
O=C(NCCOc1ccccc1)c1cccc(Nc2ccc(N3CCOCC3)cc2)n1 | 0.7 | 3.6 | 47.0* | -0.2
CCOc1ccc(C(Nc2ccccn2)c2ccc3cccnc3c2O)cc1 (configuration not stated) | 27.0 | 1.1 | 85.9* | -1.0
